Assay outcomes deposited in PubChem BioAssay by National Center for Advancing Translational Sciences (NCATS).
In the library only some 3.8% were active in any assay of this set; here they are far more common.
CBFb-RUNX1 inh: qHTS Assay for Compounds Blocking the Interaction Between CBF-beta and RUNX1 for the Treatment of Acute Myeloid Leukemia; Runt-related transcription factor 1 (Homo sapiens) + Core-binding factor subunit beta …; AlphaScreen CBFb-His/RUNX1-biotin binding, biochemical; Potency, µM (titrated, usually from 59.8 µM), inactives show at the highest dose activity, negative = inhibition, hits mostly inhibitors; 230,000 tested, under 10 active; AID 1477, 2009; note: % of control where 0% means no effect
Target sequence (Q01196 whole entry, looked up): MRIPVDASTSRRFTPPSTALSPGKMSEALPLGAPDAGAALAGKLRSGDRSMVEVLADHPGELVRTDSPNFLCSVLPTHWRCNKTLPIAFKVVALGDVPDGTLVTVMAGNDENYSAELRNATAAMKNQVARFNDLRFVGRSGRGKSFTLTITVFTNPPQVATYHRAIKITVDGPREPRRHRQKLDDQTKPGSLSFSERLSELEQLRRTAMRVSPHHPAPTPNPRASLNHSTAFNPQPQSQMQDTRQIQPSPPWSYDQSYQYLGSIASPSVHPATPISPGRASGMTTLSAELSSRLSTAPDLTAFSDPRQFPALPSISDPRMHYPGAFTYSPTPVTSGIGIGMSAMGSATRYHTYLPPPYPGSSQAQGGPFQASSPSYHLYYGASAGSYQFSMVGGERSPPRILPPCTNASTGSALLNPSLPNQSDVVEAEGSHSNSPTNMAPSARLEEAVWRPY
Target sequence (Q13951 whole entry, looked up): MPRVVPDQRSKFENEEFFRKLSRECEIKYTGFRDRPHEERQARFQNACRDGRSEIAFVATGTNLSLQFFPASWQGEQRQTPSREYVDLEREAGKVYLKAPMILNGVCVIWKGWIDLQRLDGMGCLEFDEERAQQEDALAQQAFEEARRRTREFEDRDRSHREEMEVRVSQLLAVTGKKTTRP
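Proteins preincubated together for 20 min at RT before compound addition; 15 min later, nickel and streptavidin beads were added and left 90 min prior to AlphaScreen measurement.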
hERG WT inh: qHTS for Inhibitors of KCHN2 3.1: Wildtype qHTS; 340,000 tested, 0.37% active; activity change, % at 1.84 µM; U2OS, BacMam KCNH2, thallium flux FluxOr; stronger effect = lower value;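 active = maximum activity change below -70%; inconclusive = maximum activity change between -70% and -50%; inactive = maximum activity change above -50%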; note: % is set by controls: 0 for no effect and ±100 for the full control effect
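U2OS cells transduced with wild-type KCNH2 virus are loaded with FluxOr dye for 45 min, and thallium flux is measured in kinetic reads before and after stimulation buffer. Rate constants are normalized to DMSO controls.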
KCNH2 3.1 block: qHTS for Inhibitors of KCHN2 3.1: Mutant qHTS. U2OS KCNH2 3.1, thallium flux FluxOr; stronger effect = lower value. Potassium voltage-gated channel subfamily H member 2, brain isoform KCNH2 3.1 (human). 340,000 tested, 0.95% active. activity change, % (tested at about 1.8 µM);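 active = maximum activity change below -70%; inconclusive = maximum activity change from -70% to -50%; inactive = maximum activity change above -50%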;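 note: thallium influx rate constant from kinetic fluorescence after stimulation buffer; % is set by controls: 0 for no effect and ±100 for the full control effect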
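Measured as rate of thallium-driven FluxOr signal in transduced U2OS cells carrying the 3.1 channel, read kinetically for 2 min upon stimulation; values are rate constants scaled to DMSO control wells.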
PLK1 PBD block: qHTS for Inhibitors of PLK1-PDB (polo-like kinase 1 - polo-box domain): Primary Screen | Serine/threonine-protein kinase PLK1 (Homo sapiens), P53350 | Plk1 PBD binding of FITC phosphopeptide, fluorescence polarization | Potency, µM, without a hit: max response, negative = inhibition, actives largely listed as inhibitors | 360,000 tested, 2.8% active | AID 720504, 2013; note: potency is the fitted concentration of half-maximal effect; series mostly up to about 57 µM; % is set by controls: 0 for no effect and ±100 for the full control effect; nearly all actives have a fitted effect of over 65% in size
MBNL1-CUG inh: qHTS Assay for Inhibitors of MBNL1-poly(CUG) RNA binding; TR-FRET MBNL1-His/biotin-(CUG)12 binding, 665/545 ratio; 280,000 tested, 0.036% active; AID 2675, 2010; Muscleblind-like protein 1 (Homo sapiens), Q9NR56; Potency, µM (series often up to 57.5 µM), for inactives: at the top dose activity change, negative = inhibition, hits mostly inhibitors; active = well fitted inhibition curve with a large enough effect in the signal ratio, with a control signal flat, not every such curve was filed as active; inconclusive = small, poorly fitted or top-dose-only effect, or effect the other way, or a change in a side signal; inactive = no such curve, though single readings can be large or run the other way; the % refers to the signal ratio; note: potency is the fitted concentration of half-maximal effect; % is set by controls: 0 for no effect and ±100 for the full control effect
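Compounds (final 92 nM to 58 uM) are added to His-tagged MBNL1 and biotin-(CUG)12, then terbium anti-His antibody and streptavidin-XL665 (5 nM final). After 60 min at room temperature, the 665/545 nm ratio is read.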
VDR inh: Inhibitors of the vitamin D receptor (VDR): qHTS | Vitamin D3 receptor (Homo sapiens), P11473 | VDR-SRC2-3 peptide fluorescence polarization, 2 h | Potency, µM, for the others: max response, negative = inhibition, hits mostly inhibitors | 400,000 tested, 0.93% active; note: potency is the fitted concentration of half-maximal effect; % is set by controls: 0 for no effect and ±100 for the full control effect
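Two reagent solutions held at 4 deg C in the dark were dispensed, compounds pinned at 23 nl, and the mixture incubated 2 h at room temperature. Read-out: fluorescence polarization of VDR–SRC2-3 peptide binding.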
TbPYK confirm: qHTS of Trypanosoma Brucei Inhibitors: Confirmatory Assay for Cherry-picked Compounds; shares compounds with PLK1 PBD block; recombinant TbPYK, Kinase-Glo ATP luminescence; Potency, µM (series often up to 76.9 µM), inactives show at the highest dose activity change, negative = inhibition, actives largely listed as inhibitors; 890 tested, 67% active; AID 720569, 2013; note: potency is the fitted concentration of half-maximal effect; % is set by controls: 0 for no effect and ±100 for the full control effect; nearly all actives have a fitted effect of over 70% in size
TbPYK orthogonal: qHTS of Trypanosoma Brucei Inhibitors: Orthogonal Assay for Cherry-picked Compounds; recombinant TbPYK, ADP-Glo luminescence, 60 min; 890 tested, 62% active; shares compounds with PLK1 PBD block; Potency, µM (doses to about 76.9 µM), inactives show top-dose activity change, negative = inhibition, hits mostly inhibitors; note: potency is the fitted concentration of half-maximal effect; % is set by controls: 0 for no effect and ±100 for the full control effect; nearly all actives have a fitted effect of over 75% in size
* hit, by the source's call; ? = inconclusive; nt = no result shown. Unless noted, calls come from the whole dose curve; as a rule, active = well fitted curve in the direction sought with a large enough effect; inconclusive = small, poorly fitted or top-dose-only effect, or another doubt; inactive = no such curve, though single readings can be large; an effect the other way counts as inactive or inconclusive.

SMILES	CBFb-RUNX1 inh	hERG WT inh	KCNH2 3.1 block	PLK1 PBD block	MBNL1-CUG inh	VDR inh	TbPYK confirm	TbPYK orthogonal
COC(=O)c1ccc2c(=O)n(Cc3ccc(C(=O)NCCCN4CCC(C)CC4)cc3)c(=S)[nH]c2c1	5%	-2	-11	-11%	7%	0%	18µM*	16µM*
Cc1ccc(-c2cn3c(n2)sc2cc(C(=O)NCCC4=CCCCC4)ccc23)c(C)c1	nt	nt	nt	nt	nt	-7%	nt	nt
O=c1c2sccc2n(Cc2cc(=O)n3cc(Cl)ccc3n2)c(=O)n1-c1ccccc1	nt	nt	nt	nt	nt	6%	nt	nt
CCCN1C(=O)S/C(=C\c2ccc(N3CCOCC3)o2)C1=O	-8%	-6	-18	105%	-11%	32µM*	?	40µM*
CCCCN(C)CCNC(=O)c1ccc(Cn2c(=S)[nH]c3ccc(Br)cc3c2=O)cc1	-3%	-3	26	?	-1%	15%	20µM*	13µM*
CCCCC1(C)OC(=O)C(=Cc2ccc(-c3ccc(Cl)c(C(=O)O)c3)o2)C(=O)O1 (stereo unspecified)	?	18	1	4.2µM*	14%	22µM*	16µM*	32µM*
CN(C)S(=O)(=O)c1ccc(C(=O)NC(=O)CSc2ccccc2)cc1	-12%	4	-12	-26%	nt	-9%	nt	nt
O=C1C(=Cc2ccccc2Cl)CCc2ccccc21	nt	nt	nt	-18%	nt	nt	25µM*	9%
CC1=CC(=Nc2c(C)n(C)n(-c3ccccc3)c2=O)C=C(C)C1=O	-6%	3	0	-5%	3%	-3%	-26%	-7%
CCOC(=O)CNC(=O)CSc1nnc(-c2ccccc2)n1Cc1ccco1	3%	-7	nt	-9%	-1%	11%	2.2µM*	1.4µM*
COc1ccc(NC(=O)c2ccco2)cc1NC(=O)c1ccc(OC(C)C)cc1	nt	nt	nt	nt	nt	2%	nt	nt
COc1cc(C=C2C(=O)C=CC2=O)ccc1O	nt	nt	nt	5.3µM*	nt	nt	1.1µM*	1.1µM*
Cc1ccc(-n2ncc(C(=O)NC3CCCC3)c2C2CCN(C(=O)OC(C)(C)C)CC2)c(C)c1	nt	nt	nt	nt	nt	-8%	nt	nt
COc1cccc(C(=O)Nc2nc(-c3ccccc3)c(-c3ccccc3)o2)c1	?	-3	5	?	-9%	-20%	nt	nt
Cc1c([N+](=O)[O-])cc(N2C(=O)C=CC2=O)cc1[N+](=O)[O-]	nt	0	18	2.7µM*	nt	-7%	4µM*	7.9µM*
Cc1c(Br)c(O)c(Br)c2sc(=O)oc12	-29%	1	-1	27µM*	nt	?	?	?
Oc1ccc(C(=S)N2CCN(Cc3ccccc3)CC2)cc1	10%	12	4	2.7µM*	3%	50µM*	16µM*	32µM*
Cc1cc(NC(=O)Cn2c(=O)c3c(ncn3CC(C)C)n(Cc3ccccc3)c2=O)no1	-2%	-15	-10	0%	-5%	4%	nt	nt
CCCc1cc(=O)oc2cc(C)cc(OC(=O)c3ccco3)c12	0%	-8	1	-8%	15%	-6%	6%	-11%
S=C(c1ccc(-c2ccc(Cl)cc2Cl)o1)N1CCCC1	-1%	1	4	?	15%	?	?	?
Cc1ccc(-c2n[nH]c(=S)n2Cc2ccccc2)cc1	-1%	2	10	-8%	2%	-13%	nt	nt
O=C1C=CC(=O)N1c1ccc(OC(F)F)cc1	-5%	-9	-22	3.4µM*	-15%	16µM*	-13%	-8%
COC(=O)c1ccc2c(=O)n(CCCCCC(=O)N3CCN(c4cc(Cl)ccc4C)CC3)c(=O)[nH]c2c1	nt	nt	nt	nt	nt	0%	nt	nt
COC(=O)c1cc(NC(=O)c2ccc(OC)cc2)c(=O)oc1C	11%	-3	16	?	5%	2%	nt	nt
Cc1ccc(NCc2ccccc2OCc2ccccc2F)cc1	?	3	-5	-6%	-8%	12%	nt	nt
SMILES	CBFb-RUNX1 inh	hERG WT inh	KCNH2 3.1 block	PLK1 PBD block	MBNL1-CUG inh	VDR inh	TbPYK confirm	TbPYK orthogonal
CC1CCN(S(=O)(=O)c2cc(C(=O)Nc3ccc(Br)cc3F)n(C)c2)CC1	nt	nt	nt	nt	nt	1%	nt	nt
O=C1C(=Cc2ccc(Cl)cc2)CCc2ccccc21	nt	nt	nt	2%	nt	nt	25µM*	7%
CCOC(=O)C1CCCN(C(=O)c2ccc(-c3ccc([N+](=O)[O-])cc3)o2)C1 (stereo unspecified)	nt	-2	-7	30µM*	nt	?	?	?
Cc1ccc(Cl)cc1N(C)C(=O)c1cc2c(Cl)nc3ccccc3c2s1	nt	nt	nt	nt	nt	-7%	nt	nt
COc1cccc(NC(=O)CCc2nnc3n(Cc4ccccc4Cl)c(=O)c4ccccc4n23)c1	nt	nt	nt	nt	nt	-18%	nt	nt
CCN1CCC2(CC1)N=C(c1ccc(F)cc1)C(=S)N2C(=O)c1ccc(C(C)(C)C)cc1	6%	50	-15	9.5µM*	-10%	79µM*	13µM*	18µM*
COc1ccc(NC(=O)CSc2ccc3c(c2)OCCO3)cc1	nt	-8	-21	?	nt	-12%	nt	nt
CCn1cc(S(=O)(=O)c2ccc(C)cc2C)c(=O)c2cc(F)c(N3CCCC3)cc21	nt	nt	nt	nt	nt	19%	nt	nt
